How the values were obtained:
Test in all cases: PBM binding z-score (relative to random genomic background probes); higher = stronger binding; sequences stand for … in GC…GCGATTGACAGCGTAGAATGAAGG
[1] = tested on: FXR:RXRa (NR concentration 270 nM, RXRa partner concentration 90 nM)
Method in brief: (§1)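 For binding z-scores, the reference was random background probes on custom Agilent 4×180K protein-binding microarrays. These arrays were incubated 1 h with ligand-free nuclear receptor dimers in PBS pH 7.4, 2% milk, 0.02% Triton X-100, 1 mM DTT, 0.2 mg/mL BSA and 0.4 mg/ml salmon testes DNA. Fluorescence was scanned after antibody detection of each partner (one per run) and regression-normalized.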

[2] = tested on: LXRa:RXRa (NR concentration 270 nM, RXRa partner concentration 90 nM)
Method in brief: as §1

[3] = tested on: LXRa homodimer (NR concentration 270 nM)
Method in brief: as §1

[4] = tested on: LXRb:RXRa (NR concentration 270 nM, RXRa partner concentration 90 nM)
Method in brief: as §1

[5] = tested on: LXRb homodimer (NR concentration 270 nM)
Method in brief: as §1

[6] = tested on: PPARa:RXRa (NR concentration 270 nM, RXRa partner concentration 90 nM)
Method in brief: as §1

[7] = tested on: PPARg:RXRa (NR concentration 180 nM, RXRa partner concentration 90 nM)
Method in brief: as §1

[8] = tested on: PPARg:RXRa 270nM:90nM, anti-RXR (NR concentration 270 nM, RXRa partner concentration 90 nM)
Method in brief: as §1

[9] = tested on: PPARg:RXRa 30nM:10nM, anti-RXR (NR concentration 30 nM, RXRa partner concentration 10 nM)
Method in brief: as §1

[10] = tested on: PPARg:RXRa 90nM:30nM, anti-RXR (NR concentration 90 nM, RXRa partner concentration 30 nM)
Method in brief: as §1

[11] = tested on: PPARg:RXRa DBDmut IVT, anti-RXR (DBD mutation: RXRa K156A/R161A, NR concentration 270 nM, RXRa partner concentration 90 nM)
Method in brief: as §1

[12] = tested on: PPARg:RXRa IVT, anti-PPARg (NR concentration 270 nM, RXRa partner concentration 90 nM)
Method in brief: as §1

[13] = tested on: PPARg DBDmut:RXRa IVT, anti-PPARg (DBD mutation: PPARg1 K132A/R137A, NR concentration 270 nM, RXRa partner concentration 90 nM)
Method in brief: as §1

[14] = tested on: PPARg DBDmut IVT, anti-PPARg (DBD mutation: PPARg1 K132A/R137A, NR concentration 270 nM)
Method in brief: as §1

[15] = tested on: PPARg homodimer (NR concentration 180 nM)
Method in brief: as §1

[16] = tested on: PXR:RXRa (NR concentration 270 nM, RXRa partner concentration 90 nM)
Method in brief: as §1

[17] = tested on: PXR homodimer (NR concentration 270 nM)
Method in brief: as §1

[18] = tested on: RARa:RXR (NR concentration 270 nM, RXRa partner concentration 90 nM)
Method in brief: as §1

[19] = tested on: RARa homodimer (NR concentration 270 nM)
Method in brief: as §1

[20] = tested on: RARb:RXRa (NR concentration 270 nM, RXRa partner concentration 90 nM)
Method in brief: as §1

Sequence | PBM binding z-score [1] | PBM binding z-score [2] | PBM binding z-score [3] | PBM binding z-score [4] | PBM binding z-score [5] | PBM binding z-score [6] | PBM binding z-score [7] | PBM binding z-score [8] | PBM binding z-score [9] | PBM binding z-score [10] | PBM binding z-score [11] | PBM binding z-score [12] | PBM binding z-score [13] | PBM binding z-score [14] | PBM binding z-score [15] | PBM binding z-score [16] | PBM binding z-score [17] | PBM binding z-score [18] | PBM binding z-score [19] | PBM binding z-score [20]
CCAGACAGGTGAGAAGGTAAATCAGCCTCGATTA | 0.109 | 0.108 | -0.129 | 0.141 | -0.154 | 0.484 | 0.39 | 0.456 | 0.0319 | 0.15 | 0.792 | 0.856 | -0.421 | -0.384 | 0.684 | 0.0672 | -0.0292 | 0.359 | -0.00331 | 0.508
TAGCCCAGGTCATTCAGGGGCCAGTATAGAAAGC | 5.03 | 4.14 | 0.808 | 2.98 | 0.952 | 3.9 | 2.2 | 2.46 | 0.688 | 1.57 | 0.643 | 2.16 | -0.0273 | 0.498 | 2.32 | 3.28 | 0.378 | 3.94 | 0.0689 | 3.67
CGAACTAGGTCATTGACAGGAGAGTGAATAGTAA | 4.67 | 2.65 | 0.0352 | 1.64 | -0.158 | 4.89 | 7.41 | 6.44 | 3.96 | 5.77 | 7.92 | 8.28 | 2.36 | 3.6 | 1.32 | 1.04 | 0.0101 | 1.99 | 0.473 | 3.65
CCGACTGGGGCATAAAGTTACCATAAGCCAGCCC | -0.335 | -0.54 | -0.298 | -0.42 | -1.15 | 0.0732 | 0.855 | 0.803 | -0.215 | 0.313 | 2.19 | 1.79 | -0.543 | -1.06 | -0.724 | -0.621 | -0.245 | -0.613 | -0.145 | 0.149
GCTAGTTGGTCAGTAAAAGGTCACATACCGGTCG | 2.76 | 4.16 | 4.82 | 4.01 | 0.816 | 4.22 | 2.57 | 4.42 | 2.3 | 3.92 | 1.23 | 2.96 | 0.372 | 0.203 | 6.37 | 4.88 | 0.988 | 5.66 | 3.62 | 4.23
TCACGGAGGACACGAAAGGTCAGAGCTCGACATC | 3.04 | 4.14 | 3.14 | 3.07 | -0.784 | 3.5 | 1.48 | 2.62 | 2.28 | 2.43 | 1.84 | 1.63 | -0.581 | -0.261 | 2.1 | 4.03 | 0.408 | 4.8 | 1.27 | 4.28
GCGACTGGGGCAAAGCAGGTTACCACAAGGTTGG | 0.61 | -0.0445 | -0.447 | 0.204 | -1.07 | 1.14 | 1.35 | 1.34 | -0.386 | 0.797 | 4.37 | 3.9 | -0.49 | -1.47 | 0.0526 | 0.473 | -0.466 | 0.796 | -0.331 | 0.888
CCTGCTAGGTCACGGTCAGCTAATCTACAGTATG | 4.56 | 3.65 | 0.541 | 2.45 | 0.134 | 4.05 | 4.31 | 4.17 | 1.72 | 3.2 | 5.34 | 5.12 | 1.07 | 0.203 | 2.79 | 2.08 | -0.469 | 3.24 | 1.67 | 4.46
GCTGCTAGGTCCACTGATGGTCAGCTAAAGCTCG | -0.489 | -0.3 | -0.698 | -0.586 | -0.746 | -0.509 | -0.592 | -0.813 | -0.963 | -0.946 | 0.0704 | -0.423 | -1.19 | -1.02 | -1.01 | -0.525 | -1.03 | -0.598 | -1.55 | 0.403
TCTTGTAGATCTACAGGAGGTTAAGAAAGATCGA | -0.0507 | 1.18 | 0.0906 | 1.05 | -0.353 | 1.13 | 0.0555 | 1.06 | 2.09 | 1.48 | 0.98 | 0.28 | 0.42 | 1.12 | -0.349 | 0.739 | -0.569 | 0.866 | -0.41 | 0.172
ACTTACGGGTCAACAAGGTTATAGCACGCGTATA | 6.88 | 4.7 | 0.809 | 4.4 | 1.05 | 6.09 | 5.69 | 5.32 | 2.2 | 4.02 | 3.06 | 4.26 | 1.25 | 1.13 | 2.14 | 4.49 | 1.48 | 4.77 | 1.05 | 4.49
ATCTCTAGGTAAAGTTCACTGAAAGATCGATAGA | 2.15 | 3.16 | 3.22 | 2.37 | 1.29 | 3.64 | 5.42 | 5.61 | 4.25 | 5.65 | 2.42 | 3.28 | 2.5 | 1.51 | 2.51 | 3.54 | 2.92 | 2.82 | 1.43 | 3.51
CCTACTGGGCCGTCAGGTCATTGATATCAACGTT | 1.31 | 0.772 | 0.809 | 1.21 | -0.585 | 1.71 | 0.704 | 1.92 | 0.179 | 1.15 | 1.17 | 2.14 | -0.782 | -0.667 | 0.741 | 1.33 | 0.502 | 1.53 | 0.0542 | 1.66
CCAGACAGGTGAGAAGGTAACTCACCCTCGATTA | -0.00684 | 0.259 | -0.0683 | 0.491 | -0.394 | 1.09 | 0.731 | 0.509 | -0.0353 | -0.0765 | 0.889 | 0.707 | -0.339 | -0.245 | 0.968 | 0.325 | 0.219 | 0.748 | 0.925 | 0.764

— the supplement of paper PMC6555819
